Results reported in PubChem BioAssay.
Activity calls are given as the source filed them.

How the values were obtained:
[1] = test system: Wnt5a (protein binding on small-molecule microarray); experiment: small molecules binding Wnt5a protein – biophysical, small-molecule microarray, 635/667 nm fluorescence, primary screen (AID 1142); conditions: 635 nm fluorescence, higher = more signal;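 further: fluorescence read at 667 nm with signal to noise per printed feature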
[2] = ATP-based viability of Huh7 replicon cells – cell-based, CellTiter-Glo luminescence, basal, 48 h, cytotoxicity control for HCV replication inhibitor project, primary screen (AID 1143); conditions: higher = more signal, called active from +8 up or from −8 down;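 further: Huh7 hepatoma cells carrying a hepatitis C replication reporter with no stimulus; test concentration not given here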
[3] = basal CRE-LacZ reporter activity in PC12 – cell-based, unstimulated, primary screen (AID 1145); conditions: no forskolin, luminescence, 4.5 h, higher = more signal, called active from +8 up or from −8 down
[4] = forskolin-driven CRE-LacZ activity in PC12 – cell-based, CRE-LacZ reporter, forskolin-stimulated, primary screen (AID 1146); conditions: luminescence, 4.5 h, higher = more signal, called active from +8 up or from −8 down;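 further: PC12 cells with 6xCRE LacZ reporter stimulated by forskolin 10 µM; beta-galactosidase reporter signal reflecting CREB driven transcription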
[5] = molecular target: Streptavidin (Streptomyces avidinii) (UniProt P22629); experiment: compounds binding control protein streptavidin – biophysical, small-molecule microarray, 635/667 nm fluorescence, artefact control for SMM compound annotation, primary screen (AID 1147); conditions: higher = more signal;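 further: signal reflects streptavidin binding to arrayed compounds as a control protein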
[6] = probe aInhba binding on compound microarray – biochemical, small-molecule microarray, 635/667 nm fluorescence, primary screen (AID 1148); conditions: higher = more signal;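 further: score merges 667nm spot fluorescence with signal-to-noise for antibody binding to printed compounds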
Torsin-1A (Homo sapiens) [7] = molecular target: Torsin-1A (Homo sapiens) (UniProt O14656); experiment: TOR1A wild-type binding on microarray – cell lysate, small-molecule microarray, lysate, 635/667 nm, primary screen (AID 1149); conditions: COS7 hTOR1A-WT lysate, 635 nm fluorescence, higher = more signal
Torsin-1A (Homo sapiens) [8] = molecular target: Torsin-1A (Homo sapiens) (UniProt O14656); experiment: torsin A mutant lysate binding on microarrays – cell lysate, small-molecule microarray, COS7 lysate, 635/667 nm fluorescence, primary screen (AID 1150); conditions: COS7 hTOR1A mutant lysate, 635 nm fluorescence, higher = more signal;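 further: score pools 667 nm emission and signal to noise measuring lysate protein binding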
[9] = test system: Sonic hedgehog protein (Shh); experiment: Sonic hedgehog microarray binding compounds – biochemical, small-molecule microarray, 635/667 nm fluorescence, primary screen (AID 1151); conditions: 635 nm fluorescence, higher = more signal;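 further: Shh protein binding to compounds spotted on small-molecule microarray slides; score combines spot fluorescence intensity with signal-to-noise across triplicate slides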
[10] = optical density shifts of acrAB sulA E. coli – strain DRC41, OD650, 48 h, E. coli filamentation inducer project, primary screen (AID 1152); conditions: higher = more signal, called active from +8 up or from −8 down;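 further: E. coli MC1000 strain DRC41 lacking acrAB efflux pump and sulA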
[11] = probe aLefty1 binding on compound microarray – biochemical, small-molecule microarray, 635/667 nm fluorescence, primary screen (AID 1153); conditions: higher = more signal;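 further: score merges spot fluorescence with signal-to-noise ratio from the scanned slide images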
[12] = plasmodial surface anion channel blockers, osmotic lysis – cell-based, P. falciparum Indochina, OD700, 1 h, primary screen (AID 1154); conditions: P. falciparum Indochina infected RBC osmotic lysis, higher = more signal, called active from +8 up or from −8 down
[13] = plasmodial surface anion channel blockers, osmotic lysis – cell-based, P. falciparum Indochina, OD700, 2 h, primary screen (AID 1155);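 further: lysis reports solute entry through the parasite surface anion channel PSAC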; conditions: P. falciparum Indochina infected erythrocytes, higher = more signal, called active from +8 up or from −8 down
[14] = changes in parasitized red cell lysis, either direction – P. falciparum Indochina, OD700, 3 h, PSAC antagonist project, primary screen (AID 1156); conditions: P. falciparum-infected erythrocytes, osmotic lysis, higher = more signal, called active from +8 up or from −8 down
[15] = plasmodial surface anion channel blockers, osmotic lysis – cell-based, P. falciparum Indochina, OD700, 18 h, primary screen (AID 1157); conditions: P. falciparum Indochina infected erythrocytes, osmotic lysis OD700, 18 h; higher = more signal, called active from +8 up or from −8 down
[16] = S6 kinase pathway phospho-S6 level changes – cell-based, A549, cytoblot, luminescence, serum-stimulated, primary screen (AID 1158); conditions: 5 h, higher = more signal;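 further: serum-stimulated A549 lung adenocarcinoma cells; signal is phosphorylated S6 detected by cytoblot immunostaining with HRP secondary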
[17] = molecular target: NADPH oxidase 2 (Homo sapiens) (UniProt P04839); experiment: compounds shifting NOX2 Amplex Red fluorescence – cell-based, HEK293-NOX2, PMA-stimulated, NOX inhibitor project, primary screen (AID 1159); conditions: 45 min, higher = more signal, called active from +8 up or from −8 down; further: test concentration not given here
[18] = molecular target: NADPH oxidase 4 (Homo sapiens) (UniProt Q9NPH5); experiment: compounds shifting NOX4 Amplex Red fluorescence – cell-based, HEK293-NOX4, tetracycline-induced, NOX inhibitor project, primary screen (AID 1160); conditions: HEK293-NOX4, Amplex Red H2O2 fluorescence, 45 min; higher = more signal, called active from +8 up or from −8 down
[19] = molecular target: NADPH oxidase 5 (Homo sapiens) (UniProt Q96PH1); experiment: compounds shifting NOX5 Amplex Red fluorescence – cell-based, HEK293-NOX5, NOX inhibitor project, primary screen (AID 1161); conditions: HEK293-NOX5, ionomycin, 45 min, higher = more signal
[20] = compound effects on lung adenocarcinoma cell viability – A549, calcein-AM fluorescence, 48 h, basal, profiling panel (AID 1162); conditions: higher = more signal; further: test concentration not given here

Sequence of NADPH oxidase 2 (Homo sapiens) (P04839 whole entry, looked up): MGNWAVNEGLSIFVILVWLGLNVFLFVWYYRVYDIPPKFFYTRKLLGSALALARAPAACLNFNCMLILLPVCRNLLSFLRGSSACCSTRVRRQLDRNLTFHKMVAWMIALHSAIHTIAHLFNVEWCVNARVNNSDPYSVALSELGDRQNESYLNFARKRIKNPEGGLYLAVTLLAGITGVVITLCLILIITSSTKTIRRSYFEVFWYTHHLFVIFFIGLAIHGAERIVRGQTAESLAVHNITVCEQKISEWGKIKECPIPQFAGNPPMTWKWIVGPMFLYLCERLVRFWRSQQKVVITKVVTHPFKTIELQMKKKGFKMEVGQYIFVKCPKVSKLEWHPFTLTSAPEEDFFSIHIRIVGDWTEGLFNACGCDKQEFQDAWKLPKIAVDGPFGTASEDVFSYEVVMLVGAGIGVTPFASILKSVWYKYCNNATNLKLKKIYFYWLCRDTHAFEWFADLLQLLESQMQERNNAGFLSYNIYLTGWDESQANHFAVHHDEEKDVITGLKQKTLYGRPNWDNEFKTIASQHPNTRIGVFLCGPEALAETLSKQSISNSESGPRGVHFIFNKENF
Sequence of Torsin-1A (Homo sapiens) (O14656 whole entry, looked up): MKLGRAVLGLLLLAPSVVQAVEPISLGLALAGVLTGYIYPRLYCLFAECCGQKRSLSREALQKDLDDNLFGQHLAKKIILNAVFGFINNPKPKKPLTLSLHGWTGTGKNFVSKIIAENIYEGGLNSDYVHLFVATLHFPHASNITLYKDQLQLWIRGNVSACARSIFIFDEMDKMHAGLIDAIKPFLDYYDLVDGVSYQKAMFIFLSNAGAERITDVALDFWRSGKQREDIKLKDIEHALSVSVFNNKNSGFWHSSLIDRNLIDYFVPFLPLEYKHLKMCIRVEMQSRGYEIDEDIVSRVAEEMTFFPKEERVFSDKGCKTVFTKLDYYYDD
Sequence of NADPH oxidase 4 (Homo sapiens) (Q9NPH5 whole entry, looked up): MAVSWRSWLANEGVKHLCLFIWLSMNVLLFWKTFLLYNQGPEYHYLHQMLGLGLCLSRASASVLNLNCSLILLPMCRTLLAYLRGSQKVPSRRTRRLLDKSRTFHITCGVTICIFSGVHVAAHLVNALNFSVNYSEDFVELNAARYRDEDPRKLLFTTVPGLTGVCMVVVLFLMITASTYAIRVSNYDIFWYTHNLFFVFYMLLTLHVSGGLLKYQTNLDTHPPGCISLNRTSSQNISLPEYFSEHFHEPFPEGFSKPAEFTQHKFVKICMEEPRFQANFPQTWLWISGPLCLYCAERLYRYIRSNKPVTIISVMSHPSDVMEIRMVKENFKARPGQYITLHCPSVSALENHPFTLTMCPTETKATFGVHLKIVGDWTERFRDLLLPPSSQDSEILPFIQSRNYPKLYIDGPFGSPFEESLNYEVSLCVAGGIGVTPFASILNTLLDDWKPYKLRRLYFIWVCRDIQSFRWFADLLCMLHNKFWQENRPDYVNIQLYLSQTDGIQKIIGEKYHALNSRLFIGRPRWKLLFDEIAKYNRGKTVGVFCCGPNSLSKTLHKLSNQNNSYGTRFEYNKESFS
Sequence of Streptavidin (Streptomyces avidinii) (P22629 whole entry, looked up): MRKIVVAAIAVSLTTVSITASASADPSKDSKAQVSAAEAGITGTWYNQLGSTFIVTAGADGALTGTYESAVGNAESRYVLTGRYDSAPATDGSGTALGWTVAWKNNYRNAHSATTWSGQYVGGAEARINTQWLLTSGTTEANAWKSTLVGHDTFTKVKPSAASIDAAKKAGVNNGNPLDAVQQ
Sequence of NADPH oxidase 5 (Homo sapiens) (Q96PH1 whole entry, looked up): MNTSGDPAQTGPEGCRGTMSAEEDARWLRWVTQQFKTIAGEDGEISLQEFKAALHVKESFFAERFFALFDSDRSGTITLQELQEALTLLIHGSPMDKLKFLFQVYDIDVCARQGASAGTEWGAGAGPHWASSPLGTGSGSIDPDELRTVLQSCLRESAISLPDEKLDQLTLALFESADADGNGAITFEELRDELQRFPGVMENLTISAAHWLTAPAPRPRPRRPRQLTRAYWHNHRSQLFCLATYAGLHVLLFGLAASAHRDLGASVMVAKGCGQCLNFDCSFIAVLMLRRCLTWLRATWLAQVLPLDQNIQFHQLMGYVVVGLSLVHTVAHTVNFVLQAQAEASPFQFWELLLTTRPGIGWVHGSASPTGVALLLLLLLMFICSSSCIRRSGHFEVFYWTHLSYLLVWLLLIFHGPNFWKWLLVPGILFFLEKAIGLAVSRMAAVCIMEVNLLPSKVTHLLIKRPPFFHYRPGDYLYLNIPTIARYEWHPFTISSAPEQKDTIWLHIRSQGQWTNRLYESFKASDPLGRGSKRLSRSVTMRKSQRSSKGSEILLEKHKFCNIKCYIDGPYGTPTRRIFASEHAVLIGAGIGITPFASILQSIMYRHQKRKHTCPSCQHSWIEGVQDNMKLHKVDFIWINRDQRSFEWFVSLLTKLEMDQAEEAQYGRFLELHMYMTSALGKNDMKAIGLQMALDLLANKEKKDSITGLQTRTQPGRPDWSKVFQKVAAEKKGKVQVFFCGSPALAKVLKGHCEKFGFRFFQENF

Compound	composite z-score [1]	z-score [2]	z-score [3]	z-score [4]	composite z-score [5]	composite z-score [6]	composite z-score (Torsin-1A (Homo sapiens) [7])	composite z-score (Torsin-1A (Homo sapiens) [8])	composite z-score [9]	z-score [10]	composite z-score [11]	z-score [12]	z-score [13]	z-score [14]	z-score [15]	z-score [16]	z-score [17]	z-score [18]	z-score [19]	z-score [20]
CC(C)C(CO)N1C(=O)[C@@H]2[C@H]3C(=O)OCC=C[C@H]3OC23C=CCN(Cc2ccccc2)C(=O)[C@@H]13 (stereo not given in full)	-0.353	-0.524 (inactive)	0.325 (inactive)	0.559 (inactive)	-1.32	-0.195	-0.411	-1.02	0.565	1.64 (inactive)	-0.268	0.379 (inactive)	-0.0407 (inactive)	1.32 (inactive)	-0.16 (inactive)	-0.257	1.5 (inactive)	0.118 (inactive)	1.61	-0.769
O=C(O)[C@H]1C[C@H]2C(=O)NCC(=O)N2[C@H]1c1cccc(OCCO)c1	0.0144	-0.812 (inactive)	0.285 (inactive)	-0.736 (inactive)	0.42	0.263	0.836	0.654	0.821	2.08 (inactive)	1.24	9.23 (active)	1.29 (inactive)	-1.73 (inactive)	0.818 (inactive)	0.617	1.81 (inactive)	1.52 (inactive)	1.61	-0.24
O=C(N1CCCCC1)[C@@]1(Cc2ccccc2)N=C(c2ccc(OCCCO)cc2)O[C@H]1c1ccccc1	0.578	-5.07 (inactive)	0.414 (inactive)	-1.06 (inactive)	1.13	0.749	0.599	1.42	-0.401	0.696 (inactive)	1.17	14.3 (active)	2.37 (inactive)	2.82 (inactive)	-0.657 (inactive)	0.845	-2.63 (inactive)	0.489 (inactive)	-0.326	-1.51
COCCOC(=O)N1C(=O)[C@@]2(c3cc(C#CC4(O)CCCCCC4)ccc31)[C@H](c1ccc(O)cc1)N1[C@H](c3ccccc3)[C@H](c3ccccc3)OC(=O)[C@H]1[C@@H]2C(N)=O	0.496	-2.03 (inactive)	-0.168 (inactive)	-0.304 (inactive)	0.629	0.101	0.0241	0.497	1.22	1.91 (inactive)	0.181	1.14 (inactive)	-1.24 (inactive)	-1.54 (inactive)	-2.13 (inactive)	0.736	1.97 (inactive)	0.751 (inactive)	1.29	0.0692
COc1ccc([Si](C)(C)[C@H]2[C@H](CC(=O)N(CCO)Cc3ccccc3)O[C@@]3(C(=O)N(Cc4cccc(N5C(=O)COc6ccccc65)c4)c4ccccc43)[C@@H]2C)cc1	0.223	-3.26 (inactive)	2.61 (inactive)	-1.58 (inactive)	0.224	0.0566	0.275	0.493	2.03	2.01 (inactive)	0.0437	12.7 (active)	2.77 (inactive)	0.144 (inactive)	1.28 (inactive)	0.721	0.0235 (inactive)	0.789 (inactive)	2.17	0.0715
CCN(CC)c1ccc(N2CC=CC34O[C@@H]5C=CCOC(=O)[C@@H]5[C@H]3C(=O)N(C(CO)C(C)C)[C@@H]4C2=O)cc1 (stereo not given in full)	-0.191	-0.524 (inactive)	0.471 (inactive)	0.6 (inactive)	-0.258	-0.391	-0.156	-0.701	0.0806	1.38 (inactive)	0.189	-0.185 (inactive)	-0.262 (inactive)	1.21 (inactive)	0.135 (inactive)	-0.369	0.787 (inactive)	0.196 (inactive)	1.23	-0.0755
CCCNC(=O)[C@@]1(Sc2ccc(C)cc2)CC(=O)N(Cc2cc(C(F)(F)F)cc(C(F)(F)F)c2)[C@@H]1c1ccc(CO)cc1I	0.0758	-3.48 (inactive)	0.0279 (inactive)	-1.35 (inactive)	-0.179	0.172	-0.365	0.0283	0.158	3.98 (inactive)	0.114	2.98 (inactive)	0.438 (inactive)	-0.436 (inactive)	-0.191 (inactive)	4.1	1.32 (inactive)	-1.29 (inactive)	1.37	2.5
COc1ccc([Si](C)(C)[C@@H]2[C@@H](CC(=O)N3CCC[C@H]3CO)O[C@]3(C(=O)N(Cc4ccc(I)cc4)c4ccccc43)[C@H]2C)cc1	0.229	-4.55 (inactive)	0.105 (inactive)	-1.86 (inactive)	0.983	-0.109	0.626	0.199	0.646	1.97 (inactive)	0.0677	5.17 (inactive)	0.0509 (inactive)	-0.7 (inactive)	-1.17 (inactive)	2.62	2.26 (inactive)	0.932 (inactive)	4	-0.298
C#CCOc1ccc(C[C@H]2C(=O)O[C@H](Cc3ccccc3)[C@H](/C=C/C3CC3)N2CC#C)cc1	-0.245	-2.48 (inactive)	-0.414 (inactive)	0.741 (inactive)	-0.0298	-0.183	0.498	0.212	0.145	2.04 (inactive)	-0.279	0.57 (inactive)	-0.251 (inactive)	-0.372 (inactive)	-0.383 (inactive)	0.242	-0.21 (inactive)	0.764 (inactive)	-1.52	-0.743
